# Columns and labels:
# Assay in all cases: DAPPL (digital affinity profiling via proximity ligation, sequencing); 10 mM Tris-HCl pH 7.5, 50 mM NaCl, 1 mM DTT, 4% glycerol, room temperature, 30 min; GST-TFs on glutathione beads, 16-mer random dsDNA library, 0.1% formaldehyde crosslink after washing; high values mean tight binding
# Conditions in all cases: protein: recombinant; tags: N-terminal GST; dsDNA, one strand shown
# [1] = target: T1, ELK1 (Homo sapiens, UniProt P19419 1-428)
# T1 sequence: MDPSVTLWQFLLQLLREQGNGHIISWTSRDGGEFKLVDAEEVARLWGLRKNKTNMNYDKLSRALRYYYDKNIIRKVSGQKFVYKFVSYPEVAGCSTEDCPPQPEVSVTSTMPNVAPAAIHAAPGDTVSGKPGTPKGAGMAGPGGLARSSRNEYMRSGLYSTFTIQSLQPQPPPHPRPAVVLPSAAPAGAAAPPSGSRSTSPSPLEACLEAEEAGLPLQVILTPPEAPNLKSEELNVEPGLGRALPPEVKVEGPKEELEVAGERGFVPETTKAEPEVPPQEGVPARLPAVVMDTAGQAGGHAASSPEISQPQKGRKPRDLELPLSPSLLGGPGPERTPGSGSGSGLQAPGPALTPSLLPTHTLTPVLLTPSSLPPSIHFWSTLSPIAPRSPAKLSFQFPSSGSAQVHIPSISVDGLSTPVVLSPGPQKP
# Method in brief: (§1)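 Pools were built from human transcription factors expressed in yeast as GST fusions, captured on glutathione beads and DNA-barcoded, along with a tag-only sample. Incubation with 200 nmole of a 16-mer random double-stranded DNA library lasted 30 min at room temperature in Tris/NaCl/DTT/glycerol buffer, and was followed by washing, 0.1% formaldehyde crosslinking, proximity ligation, PCR amplification and Illumina NextSeq500 sequencing. Binding signal is the quotient of each hexamer's read frequency for a factor and its frequency for the tag-only sample.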
# [2] = target: T2, GABPA (Homo sapiens, UniProt Q06546 1-454)
# T2 sequence: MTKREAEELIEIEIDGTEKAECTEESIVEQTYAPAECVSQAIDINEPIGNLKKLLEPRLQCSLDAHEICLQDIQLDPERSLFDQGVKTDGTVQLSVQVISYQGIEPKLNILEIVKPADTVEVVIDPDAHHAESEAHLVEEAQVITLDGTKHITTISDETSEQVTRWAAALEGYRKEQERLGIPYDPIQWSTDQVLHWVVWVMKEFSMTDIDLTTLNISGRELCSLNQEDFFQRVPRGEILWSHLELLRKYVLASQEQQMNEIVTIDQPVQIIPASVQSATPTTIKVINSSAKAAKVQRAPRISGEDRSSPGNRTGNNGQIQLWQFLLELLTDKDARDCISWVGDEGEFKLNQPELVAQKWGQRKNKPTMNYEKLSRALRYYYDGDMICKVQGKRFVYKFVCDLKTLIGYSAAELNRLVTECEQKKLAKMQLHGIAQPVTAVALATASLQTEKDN
# Method in brief: as §1
# [3] = target: SPI1 (Homo sapiens, UniProt P17947 1-270)
# Method in brief: as §1
# [4] = target: T3, ELK3 (Homo sapiens, UniProt P41970 1-407)
# T3 sequence: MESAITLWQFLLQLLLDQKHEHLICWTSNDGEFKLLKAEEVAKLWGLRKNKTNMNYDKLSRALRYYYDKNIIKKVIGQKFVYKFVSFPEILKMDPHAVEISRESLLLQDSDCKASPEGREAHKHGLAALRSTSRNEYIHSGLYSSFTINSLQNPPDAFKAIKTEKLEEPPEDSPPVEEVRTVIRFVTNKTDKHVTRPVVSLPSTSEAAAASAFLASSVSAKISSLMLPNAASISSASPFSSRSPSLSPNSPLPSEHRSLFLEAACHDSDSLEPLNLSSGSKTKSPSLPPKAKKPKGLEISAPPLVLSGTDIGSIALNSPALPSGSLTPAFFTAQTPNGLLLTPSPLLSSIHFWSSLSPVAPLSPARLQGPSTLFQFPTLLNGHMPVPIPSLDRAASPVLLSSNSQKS
# Method in brief: as §1
# [5] = target: T4, SPIC (Homo sapiens, UniProt Q8N5J4 1-248)
# T4 sequence: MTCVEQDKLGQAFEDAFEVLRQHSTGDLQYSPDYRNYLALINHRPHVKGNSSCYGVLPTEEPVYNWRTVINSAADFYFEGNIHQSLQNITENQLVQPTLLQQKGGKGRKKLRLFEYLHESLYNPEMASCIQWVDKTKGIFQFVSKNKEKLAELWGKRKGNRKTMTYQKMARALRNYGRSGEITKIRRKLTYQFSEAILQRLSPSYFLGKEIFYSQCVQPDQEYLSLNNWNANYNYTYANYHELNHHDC
# Method in brief: as §1
# [6] = target: ELF4 (Homo sapiens, UniProt Q99607 1-663)
# ELF4, sequence (Q99607 whole entry): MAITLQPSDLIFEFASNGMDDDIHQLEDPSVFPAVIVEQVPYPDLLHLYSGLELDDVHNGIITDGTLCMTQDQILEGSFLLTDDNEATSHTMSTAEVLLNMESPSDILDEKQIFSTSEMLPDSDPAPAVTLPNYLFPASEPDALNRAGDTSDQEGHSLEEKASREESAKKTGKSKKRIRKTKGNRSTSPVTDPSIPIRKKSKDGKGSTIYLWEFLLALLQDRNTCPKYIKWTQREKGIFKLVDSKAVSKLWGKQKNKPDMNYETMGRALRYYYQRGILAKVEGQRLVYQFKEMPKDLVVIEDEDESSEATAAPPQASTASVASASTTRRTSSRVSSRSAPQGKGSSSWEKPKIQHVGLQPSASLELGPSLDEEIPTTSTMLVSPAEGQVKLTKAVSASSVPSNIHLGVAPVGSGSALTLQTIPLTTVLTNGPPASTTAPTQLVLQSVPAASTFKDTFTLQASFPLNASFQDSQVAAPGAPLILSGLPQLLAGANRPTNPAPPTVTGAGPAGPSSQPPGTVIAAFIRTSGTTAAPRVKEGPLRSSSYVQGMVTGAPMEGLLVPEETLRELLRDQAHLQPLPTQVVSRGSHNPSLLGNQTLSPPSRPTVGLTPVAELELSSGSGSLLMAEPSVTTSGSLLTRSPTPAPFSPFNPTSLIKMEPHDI
# Method in brief: as §1
# [7] = target: T5, ETV2 (Homo sapiens, UniProt O00321 1-342)
# T5 sequence: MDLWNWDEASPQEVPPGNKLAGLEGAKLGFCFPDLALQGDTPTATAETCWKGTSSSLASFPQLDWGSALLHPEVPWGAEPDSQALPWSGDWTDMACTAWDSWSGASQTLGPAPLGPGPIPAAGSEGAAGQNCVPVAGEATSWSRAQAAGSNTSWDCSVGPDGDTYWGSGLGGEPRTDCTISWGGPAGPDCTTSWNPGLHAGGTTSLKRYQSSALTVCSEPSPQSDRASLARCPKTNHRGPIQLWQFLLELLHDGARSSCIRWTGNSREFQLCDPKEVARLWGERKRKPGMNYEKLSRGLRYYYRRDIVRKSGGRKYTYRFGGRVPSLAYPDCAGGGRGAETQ
# Method in brief: as §1
# [8] = target: ETV1 (Homo sapiens, UniProt P50549 1-477)
# ETV1, sequence (P50549 whole entry): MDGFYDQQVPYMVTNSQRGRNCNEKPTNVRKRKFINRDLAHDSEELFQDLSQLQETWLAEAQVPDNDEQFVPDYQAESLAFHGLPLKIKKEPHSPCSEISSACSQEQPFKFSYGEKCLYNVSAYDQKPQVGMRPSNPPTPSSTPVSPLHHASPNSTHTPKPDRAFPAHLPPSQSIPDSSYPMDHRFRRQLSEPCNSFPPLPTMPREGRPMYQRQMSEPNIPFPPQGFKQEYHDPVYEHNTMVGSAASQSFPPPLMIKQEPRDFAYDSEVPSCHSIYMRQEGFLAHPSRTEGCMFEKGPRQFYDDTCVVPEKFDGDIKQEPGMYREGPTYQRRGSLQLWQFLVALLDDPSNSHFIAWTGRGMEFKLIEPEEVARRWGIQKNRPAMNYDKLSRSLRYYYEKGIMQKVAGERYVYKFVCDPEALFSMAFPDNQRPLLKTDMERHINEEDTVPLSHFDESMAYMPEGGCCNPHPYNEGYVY
# Method in brief: as §1
# [9] = target: T6, ERF (Homo sapiens, UniProt P50548 1-548)
# T6 sequence: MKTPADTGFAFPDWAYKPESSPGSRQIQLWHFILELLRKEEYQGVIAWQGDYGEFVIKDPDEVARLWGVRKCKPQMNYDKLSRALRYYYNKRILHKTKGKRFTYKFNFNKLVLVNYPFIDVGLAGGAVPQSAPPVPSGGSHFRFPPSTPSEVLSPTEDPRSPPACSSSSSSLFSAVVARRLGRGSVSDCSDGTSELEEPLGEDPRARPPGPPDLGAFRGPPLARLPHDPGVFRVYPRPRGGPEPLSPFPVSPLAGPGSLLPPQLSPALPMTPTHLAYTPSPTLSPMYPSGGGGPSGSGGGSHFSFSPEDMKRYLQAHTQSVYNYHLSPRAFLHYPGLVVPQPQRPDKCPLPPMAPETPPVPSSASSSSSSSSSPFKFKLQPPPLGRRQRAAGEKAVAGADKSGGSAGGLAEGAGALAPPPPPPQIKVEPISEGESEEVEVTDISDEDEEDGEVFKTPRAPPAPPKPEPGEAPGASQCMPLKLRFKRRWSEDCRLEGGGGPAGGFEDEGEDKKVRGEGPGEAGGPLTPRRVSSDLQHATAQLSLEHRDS
# Method in brief: as §1
# [10] = target: T7, ETS2 (Homo sapiens, UniProt P15036 1-469)
# T7 sequence: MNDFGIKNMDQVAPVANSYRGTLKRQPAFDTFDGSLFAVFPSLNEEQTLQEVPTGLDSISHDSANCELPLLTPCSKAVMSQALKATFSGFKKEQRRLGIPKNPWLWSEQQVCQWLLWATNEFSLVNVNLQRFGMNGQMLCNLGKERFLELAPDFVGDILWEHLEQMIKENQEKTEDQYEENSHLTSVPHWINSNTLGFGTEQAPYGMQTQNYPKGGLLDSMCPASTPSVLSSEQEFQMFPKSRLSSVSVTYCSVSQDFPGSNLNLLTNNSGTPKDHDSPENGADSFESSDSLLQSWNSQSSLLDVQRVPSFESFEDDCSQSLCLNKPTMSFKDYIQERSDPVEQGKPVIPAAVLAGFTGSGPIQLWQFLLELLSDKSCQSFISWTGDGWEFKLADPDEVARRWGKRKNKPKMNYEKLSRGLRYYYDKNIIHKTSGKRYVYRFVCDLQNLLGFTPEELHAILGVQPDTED
# Method in brief: as §1
# [11] = target: T8, ETV7 (Homo sapiens, UniProt Q9Y603 1-341)
# T8 sequence: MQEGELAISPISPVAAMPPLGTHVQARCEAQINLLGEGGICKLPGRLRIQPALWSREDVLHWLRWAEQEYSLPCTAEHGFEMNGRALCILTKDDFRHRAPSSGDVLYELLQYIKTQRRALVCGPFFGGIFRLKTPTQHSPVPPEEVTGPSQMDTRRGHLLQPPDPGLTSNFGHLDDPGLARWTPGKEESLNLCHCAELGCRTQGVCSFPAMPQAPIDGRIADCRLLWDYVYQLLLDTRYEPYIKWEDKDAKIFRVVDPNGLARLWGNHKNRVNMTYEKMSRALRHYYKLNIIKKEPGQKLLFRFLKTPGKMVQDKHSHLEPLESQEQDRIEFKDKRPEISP
# Method in brief: as §1
# [12] = target: T9, ELF5 (Homo sapiens, UniProt Q9UKW6-2 1-255)
# T9 sequence: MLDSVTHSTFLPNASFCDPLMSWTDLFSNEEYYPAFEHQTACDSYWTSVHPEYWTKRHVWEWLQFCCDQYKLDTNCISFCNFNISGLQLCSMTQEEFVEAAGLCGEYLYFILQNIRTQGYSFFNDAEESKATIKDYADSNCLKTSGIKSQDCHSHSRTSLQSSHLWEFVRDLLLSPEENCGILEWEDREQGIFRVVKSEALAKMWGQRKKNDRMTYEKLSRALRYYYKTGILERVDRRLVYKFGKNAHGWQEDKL
# Method in brief: as §1
# [13] = target: T10, ETV3 (Homo sapiens, UniProt P41162-2 1-143)
# T10 sequence: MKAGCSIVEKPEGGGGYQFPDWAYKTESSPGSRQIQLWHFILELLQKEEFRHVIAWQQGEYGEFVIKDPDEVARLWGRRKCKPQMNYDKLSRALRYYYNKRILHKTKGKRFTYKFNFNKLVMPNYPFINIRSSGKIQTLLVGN
# Method in brief: as §1
sequence,measurement,setting,value
ACCTGT,binding signal,[1],"1.05 fold enrichment (6-mer frequency, TF over GST control)"
same,binding signal,[2],"1 fold enrichment (6-mer frequency, TF over GST control)"
same,binding signal,[3],"1.01 fold enrichment (6-mer frequency, TF over GST control)"
same,binding signal,[4],"1.12 fold enrichment (6-mer frequency, TF over GST control)"
same,binding signal,[5],"1.06 fold enrichment (6-mer frequency, TF over GST control)"
same,binding signal,[6],"1.06 fold enrichment (6-mer frequency, TF over GST control)"
same,binding signal,[7],"1.04 fold enrichment (6-mer frequency, TF over GST control)"
same,binding signal,[8],"1.02 fold enrichment (6-mer frequency, TF over GST control)"
same,binding signal,[9],"1.08 fold enrichment (6-mer frequency, TF over GST control)"
same,binding signal,[10],"1.04 fold enrichment (6-mer frequency, TF over GST control)"
same,binding signal,[11],"1.07 fold enrichment (6-mer frequency, TF over GST control)"
same,binding signal,[12],"1.04 fold enrichment (6-mer frequency, TF over GST control)"
same,binding signal,[13],"1.13 fold enrichment (6-mer frequency, TF over GST control)"

# Source: publication PMC7862700, “An all-to-all approach to the identification of sequence-specific readers for epigenetic DNA modifications on cytosine”
